A short description of assay [1]: Nuclear factor erythroid 2-related factor 2/antioxidant responsive element (Nrf2/ARE) small molecule agonists: qHTS cell viability counter screen in human keratinocytes (AID 1919968; active means well fitted curve in the direction sought with a large enough effect in the repeat runs; an effect the other way counts as inactive or inconclusive; further: nearly all actives have a fitted effect of over 55% in size; further: potency means the concentration at half of the fitted maximal effect). In short, it runs like this: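 CellTiter-Fluor fluorescence, read 1 h after reagent, gave viability in the same wells as the ARE-luciferase assay. KeratinoSens cells (1,500/well) had 23 h compound exposure at 37 C/5% CO2 following 5 h plating.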
Background: Quantitative high-throughput screening tests each substance at several concentrations.

A short description of assay [2]: Nuclear factor erythroid 2-related factor 2/antioxidant responsive element (Nrf2/ARE) small molecule agonists: luciferase reporter gene qHTS assay in human keratinocytes (AID 1919969). Further: nearly all actives have a fitted effect of over 35% in size. On the technique in general: In a reporter assay the amount or activity of a reporter protein is the signal.
The target in assay [3] is Gonadotropin-releasing hormone receptor (Homo sapiens) (UniProt P30968). The assay is described as follows: Human gonadotropin-releasing hormone receptor (GnRHR) small molecule agonists, calcium flux assay in GnRHR-HEK293 cells (AID 1920063). Further: nearly all actives have a fitted effect of over 35% in size. The gist of the method:
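Agonist mode: compounds at 15 concentrations, in triplicate, went onto calcium dye-loaded GnRHR-HEK293 cells. Intracellular calcium was then followed as 480/540 nm fluorescence at 1 s intervals over 3 min.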
A general note: A change in cytosolic calcium serves as a functional read-out for many receptors and channels.

Assay [4] has as its target KiSS-1 receptor (Homo sapiens) (UniProt Q969F8). The assay is described as follows: Human kisspeptin (KISS1R) small molecule agonists, calcium flux assay in KISS1R-HEK293 cells (AID 1920064; active means well fitted curve in the direction sought with a large enough effect in the repeat runs; an effect the other way counts as inactive or inconclusive). In short, it runs like this:
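Agonist mode: intracellular calcium rise tracked at 1 s intervals over 3 min (480/540 nm) immediately after compound addition to dye-loaded KISS1R-HEK293 stable cells. Each compound tested at 15 concentrations in triplicate.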

Assay [5] is described as follows: G protein-coupled receptor (GPCR) small molecule agonists, calcium flux assay: HEK293 wild type cell line counter screen (AID 1920065). The gist of the method:
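Calcium flux counter screen: compound added in agonist mode at 15 concentrations in triplicate to dye-loaded parental HEK293 cells. Fluorescence (480/540) read kinetically for 3 min; ATP served as positive control.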

The nature of assay [6]: p53 small molecule agonists, cell-based qHTS assay with human liver microsomes (AID 1963577). In short, it runs like this: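 p53RE-bla cells, 4,000/well, compound added after 5 h, with human liver microsomes 0.5 mg/mL and NADPH 0.5 mg/mL final; 16 h at 37 C, then LiveBLAzer 2 h RT, fluorescence.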
A short description of assay [7]: p53 small molecule agonists, cell-based qHTS assay with rat liver microsomes (AID 1963578). The gist of the method: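 p53RE-bla cells, 4,000/well, pre-incubated 5 h, then given compounds plus rat liver microsomes (0.5 mg/mL final) and NADPH (0.5 mg/mL final). Incubation 16 h at 37 C; beta-lactamase reporter read by LiveBLAzer fluorescence after 2 h at room temperature.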

Assay [8] is described as follows: p53 small molecule agonists, cell-based qHTS assay with human liver microsomes: qHTS cell viability counter screen (AID 1963579). Further: nearly all actives have a fitted effect of over 45% in size. In short, it runs like this:
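p53RE-bla cells, 4,000/well, dosed 5 hours after plating, with human liver microsomes (0.5 mg/mL final) plus NADPH (0.5 mg/mL final), 16 hours at 37 C. Viability read as CellTiter-Glo luminescence after 30 min at room temperature.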

Assay [9] can be described thus: p53 small molecule agonists, cell-based qHTS assay with rat liver microsomes: qHTS cell viability counter screen (AID 1963580). Further: nearly all actives have a fitted effect of over 45% in size. Further: potency means the concentration at half of the fitted maximal effect. The gist of the method:
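Rat liver microsome (0.5 mg/mL final) and NADPH (0.5 mg/mL final) co-incubation with compounds for 16 h at 37 C on HCT-116 p53RE-bla cells; cytotoxicity taken from intracellular ATP luminescence.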

Assay [10] can be described thus: p53 small molecule agonists, cell-based qHTS assay: qHTS cell viability counter screen (AID 1963581). Further: nearly all actives have a fitted effect of over 45% in size. In short, it runs like this: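 Counter screen read by CellTiter-Glo luminescence (ATP content, 30 min at room temperature), run in the same wells as the beta-lactamase reporter read. HCT-116 p53RE-bla cells saw compounds for 16 h at 37 C.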
Assay [11] can be described thus: p53 small molecule agonists, cell-based qHTS assay (AID 1963582; active means well fitted activation curve with a large enough effect in the signal ratio in the repeat runs, not every such curve was filed as active; the % refers to the signal ratio). The gist of the method:
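Read-out is beta-lactamase FRET fluorescence after 2 h at room temperature with LiveBLAzer B/G substrate. p53 response element-bla cells were treated 16 h at 37 C with compounds in DMSO, added 5 h after seeding.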

Assay [12] addresses 5-hydroxytryptamine receptor 2A (Homo sapiens) (UniProt P28223). The assay is described as follows: 5-hydroxytryptamine receptor 2A (HTR2A) small molecule antagonists, cell-based qHTS assay (AID 1963586). Further: nearly all actives have a fitted effect of over 45% in size. In short, it runs like this:
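CHO cells stably expressing human HTR2A were plated for 18 h at 37 C, then loaded with calcium dye for 1 h. Compounds were preincubated 5 min at room temperature before DOI (4 nM solution) was added. Kinetic fluorescence was read for 3 min.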

Assay [13] has the same target. Description: 5-hydroxytryptamine receptor 2A (HTR2A) small molecule agonists, cell-based qHTS assay (AID 1963587). Further: nearly all actives have a fitted effect of over 30% in size. In short, it runs like this: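 Kinetic calcium-flux fluorescence (2 min, 1 sec intervals) after compound addition in agonist mode. HTR2A-CHO cells were cultured 18 h, then dye-loaded 1 h at 37 C.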
For assay [14], the target named is Muscarinic acetylcholine receptor M1 (Homo sapiens) (UniProt P11229). The assay is described as follows: Cholinergic receptor muscarinic 1 (CHRM1) small molecule antagonists, cell-based qHTS assay (AID 1963588). Further: nearly all actives have a fitted effect of over 40% in size. The gist of the method: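 Compounds were tested at 15 concentrations in three independent runs. Dye-loaded CHRM1-CHO cells were exposed 5 min at room temperature before stimulation by acetylcholine added at 50nM. Intracellular calcium was read kinetically on FDSS for 3 min.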
Sequence of Muscarinic acetylcholine receptor M1 (Homo sapiens) (P11229 whole entry, looked up): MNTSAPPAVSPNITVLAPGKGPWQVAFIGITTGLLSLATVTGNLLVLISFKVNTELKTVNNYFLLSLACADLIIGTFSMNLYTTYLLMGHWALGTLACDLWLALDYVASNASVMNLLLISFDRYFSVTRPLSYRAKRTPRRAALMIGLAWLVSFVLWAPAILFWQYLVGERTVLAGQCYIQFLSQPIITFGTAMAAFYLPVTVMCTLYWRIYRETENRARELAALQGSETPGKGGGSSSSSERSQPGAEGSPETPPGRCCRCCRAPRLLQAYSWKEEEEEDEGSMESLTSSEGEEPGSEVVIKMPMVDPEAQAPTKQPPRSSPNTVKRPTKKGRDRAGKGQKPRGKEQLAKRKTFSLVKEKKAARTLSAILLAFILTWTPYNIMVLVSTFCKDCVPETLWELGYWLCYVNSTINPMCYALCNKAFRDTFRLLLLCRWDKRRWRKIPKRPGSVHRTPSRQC

The target is the same in assay [15]. Description: Cholinergic receptor muscarinic 1 (CHRM1) small molecule agonists, cell-based qHTS assay (AID 1963589). Further: nearly all actives have a fitted effect of over 35% in size. In short, it runs like this:
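Agonist-mode calcium-flux screen: compounds at 15 concentrations, three independent runs, were pin-transferred onto dye-loaded human CHRM1-CHO cells. Fluorescence was then recorded kinetically every second over minutes.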

Assay [16] can be described thus: cAMP Responsive Elements (CRE) small molecule agonists, cell-based qHTS assay (AID 1963590). The gist of the method:
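Agonist mode: compound added to CRE-bla HEK 293T cells (2,000/well, 18 h after plating) for 3 h at 37 C/5% CO2. Reporter activity detected via FRET beta-lactamase substrate, 2 h room-temperature loading.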

Assay [17] in a line: cAMP Responsive Elements (CRE) small molecule antagonists, cell-based qHTS assay (AID 1963591; active means well fitted inhibition curve with a large enough effect in the signal ratio in the repeat runs, not every such curve was filed as active; the % refers to the signal ratio). The gist of the method:
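Antagonist mode: compounds are added alongside the adenylyl cyclase activator NKH477 (0.25 uM final) to CRE-bla HEK293T cells for 3 h. LiveBLAzer FRET substrate, 2 h at room temperature, reports bla expression.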

The target of assay [18] is Beta-2 adrenergic receptor (Homo sapiens) (UniProt P07550). Description: Adrenergic beta2 receptor (ADRB2) small molecule antagonists, cell-based qHTS assay (AID 1963592). Further: series mostly up to about 92 µM; nearly all actives have a fitted effect of over 50% in size. The gist of the method:
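Assay format: CHO-ADRB2 cells, 18-20hr seeding at 37C/5% CO2, then compound plus 1nM isoproterenol agonist mix for 0.5hr RT. Homogeneous time-resolved fluorescence cAMP detection after 1hr, expressed as 665/615 nm ratio.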

The target in assay [19] is D(2) dopamine receptor (Homo sapiens) (UniProt P14416). The assay is described as follows: Dopamine D2 receptor (DRD2) small molecule agonists, cell-based qHTS assay (AID 1963594). Further: nearly all actives have a fitted effect of over 35% in size. In short, it runs like this:
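cAMP accumulation in DRD2-HEK293 cells measured by HTRF after 1 h detection; compounds added 10 min before NKH477 (200nM […]) forskolin-analogue stimulation, 30 min at room temperature, with Ro20-1724 present at 0.1 mM final.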

Assay [20] has the same target. The assay is described as follows: Dopamine D2 receptor (DRD2) small molecule antagonists, cell-based qHTS assay (AID 1963595; active means well fitted inhibition curve with a large enough effect in the signal ratio in the repeat runs, with a control signal flat; the % refers to the signal ratio). The gist of the method:
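Stable D2 receptor HEK293 line, 24 h after seeding. Compound preincubated 10 min, then quinpirole (12 nM) with forskolin analogue NKH477 (200 nM), 30 min, room temperature. Detection by time-resolved FRET of cAMP.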

Molecules are shown by their SMILES. Results filed as inconclusive are left out. A structure can be active in one record and inactive in another. Calls of active or inactive are those of the source. Unless noted, the call rests on the fitted dose curve.
On the % scale 0 is the no-effect control and ±100 the full control effect.

Sequence of KiSS-1 receptor (Homo sapiens) (Q969F8 whole entry, looked up): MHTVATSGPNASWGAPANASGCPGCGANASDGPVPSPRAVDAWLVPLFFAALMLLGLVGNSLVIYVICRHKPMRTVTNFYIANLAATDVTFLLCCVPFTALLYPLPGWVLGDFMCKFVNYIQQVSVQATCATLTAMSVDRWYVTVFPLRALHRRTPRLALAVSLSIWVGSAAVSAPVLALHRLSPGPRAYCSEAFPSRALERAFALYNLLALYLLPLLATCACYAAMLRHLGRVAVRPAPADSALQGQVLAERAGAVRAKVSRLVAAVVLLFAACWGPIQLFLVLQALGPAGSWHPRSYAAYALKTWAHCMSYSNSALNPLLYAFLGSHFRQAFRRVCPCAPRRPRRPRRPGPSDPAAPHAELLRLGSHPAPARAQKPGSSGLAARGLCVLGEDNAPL
Sequence of Beta-2 adrenergic receptor (Homo sapiens) (P07550 whole entry, looked up): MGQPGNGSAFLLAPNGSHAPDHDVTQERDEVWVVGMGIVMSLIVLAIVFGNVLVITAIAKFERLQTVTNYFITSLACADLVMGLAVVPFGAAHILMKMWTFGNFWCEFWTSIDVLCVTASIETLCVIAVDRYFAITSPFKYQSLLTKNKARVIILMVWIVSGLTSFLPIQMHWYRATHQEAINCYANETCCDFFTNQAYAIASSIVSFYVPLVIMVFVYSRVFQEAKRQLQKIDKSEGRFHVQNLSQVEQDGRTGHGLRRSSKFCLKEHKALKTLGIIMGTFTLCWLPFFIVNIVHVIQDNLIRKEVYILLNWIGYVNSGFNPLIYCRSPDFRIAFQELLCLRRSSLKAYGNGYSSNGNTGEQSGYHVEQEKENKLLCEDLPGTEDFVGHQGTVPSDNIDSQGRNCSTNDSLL
Sequence of D(2) dopamine receptor (Homo sapiens) (P14416 whole entry, looked up): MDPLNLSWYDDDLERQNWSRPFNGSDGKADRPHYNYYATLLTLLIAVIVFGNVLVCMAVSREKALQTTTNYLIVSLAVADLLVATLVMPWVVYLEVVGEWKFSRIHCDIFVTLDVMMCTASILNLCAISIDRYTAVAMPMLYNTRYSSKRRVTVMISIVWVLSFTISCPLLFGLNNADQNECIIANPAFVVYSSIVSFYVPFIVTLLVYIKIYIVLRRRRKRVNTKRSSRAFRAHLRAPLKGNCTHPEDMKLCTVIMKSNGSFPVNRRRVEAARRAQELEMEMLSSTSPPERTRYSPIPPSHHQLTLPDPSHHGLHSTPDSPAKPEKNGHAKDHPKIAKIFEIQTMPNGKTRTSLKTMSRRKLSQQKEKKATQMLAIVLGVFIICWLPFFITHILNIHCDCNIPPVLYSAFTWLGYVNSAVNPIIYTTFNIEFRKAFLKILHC
Sequence of 5-hydroxytryptamine receptor 2A (Homo sapiens) (P28223 whole entry, looked up): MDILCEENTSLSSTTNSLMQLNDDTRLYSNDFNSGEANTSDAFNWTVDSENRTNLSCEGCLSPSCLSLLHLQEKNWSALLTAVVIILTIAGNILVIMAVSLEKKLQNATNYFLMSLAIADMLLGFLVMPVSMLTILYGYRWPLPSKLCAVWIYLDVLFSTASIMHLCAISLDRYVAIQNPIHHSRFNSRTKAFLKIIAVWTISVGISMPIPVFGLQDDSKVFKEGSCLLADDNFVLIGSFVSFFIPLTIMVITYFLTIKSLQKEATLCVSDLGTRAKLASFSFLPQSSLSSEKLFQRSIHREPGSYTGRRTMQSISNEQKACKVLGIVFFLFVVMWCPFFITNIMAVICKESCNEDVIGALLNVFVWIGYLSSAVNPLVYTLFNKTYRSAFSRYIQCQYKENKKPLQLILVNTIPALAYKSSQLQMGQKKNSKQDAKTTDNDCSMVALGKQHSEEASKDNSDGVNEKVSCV
Sequence of Gonadotropin-releasing hormone receptor (Homo sapiens) (P30968 whole entry, looked up): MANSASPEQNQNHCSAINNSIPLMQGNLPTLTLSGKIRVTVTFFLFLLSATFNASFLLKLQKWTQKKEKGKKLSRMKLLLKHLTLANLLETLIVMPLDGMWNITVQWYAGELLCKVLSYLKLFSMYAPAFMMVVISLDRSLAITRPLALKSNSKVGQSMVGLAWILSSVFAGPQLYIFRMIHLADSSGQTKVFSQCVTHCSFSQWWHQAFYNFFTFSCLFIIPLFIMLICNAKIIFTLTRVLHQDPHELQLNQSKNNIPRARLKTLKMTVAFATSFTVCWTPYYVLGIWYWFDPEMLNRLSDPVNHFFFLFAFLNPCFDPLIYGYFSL

Turning to `CCCC(=O)OCc1ccccc1`, the Potency result in assay [1], in [2], in assay [3], in [4], in assay [5] and in [6] was “inactive” throughout. The Potency result in assay [7], in assay [8], in [9], in assay [10], in assay [11] and in assay [12] was “inactive” in each case. Further, the Potency result in [13], in assay [14], in [15], in [16], in assay [17] and in assay [18] was “inactive” in each case. Also, the Potency entry in assay [19] and in assay [20] was “inactive” each time.

Turning to `COC(=O)c1ccc(C(=O)OC)cc1`, the Potency in assay [1] is 2.47 µM (active) and inactive; in assay [9], 18.5 µM (active) and inactive. The Potency result in assay [2], in [3], in [4], in assay [5], in assay [6] and in [7] was “inactive” in each case. Moreover, the Potency result in [8], in assay [10], in assay [11], in assay [12], in [13] and in [14] was “inactive” in each case. Also, the Potency entry in assay [15], in assay [16], in assay [17], in assay [18], in [19] and in assay [20] was “inactive” in each case.

For `O=C(O)CN(CCCN(CC(=O)O)CC(=O)O)CC(=O)O`, the activity change, negative = cytotoxicity is -0.241% [at 19 µM] (inactive) in assay [1], 10.7% [at 13.5 µM] (inactive) in assay [8], 9.92% [at 13.5 µM] (inactive) in [9] and 11.6% [at 13.5 µM] (inactive) in assay [10]. Moreover, in assay [2], the activity, positive = activation was -12.6% [at 19 µM] (inactive). In addition, the activity change in assay [3] is 14.7% [at 11.8 µM, stronger effect = higher value] (inactive). The activation was -0.261% [at 15.8 µM] (inactive) in assay [4]; 9.2% [at 11.8 µM] (inactive) in assay [5]; -11.5% [at 13.5 µM] (inactive) in assay [6]; -0.0734% [at 13.6 µM] (inactive) in [7]; 5.83% [at 13.5 µM] (inactive) in [11]; 8.84% [at 15.9 µM] (inactive) in assay [13]. Also, the activation in assay [15] is 5.74% [at 15.8 µM] (inactive); in assay [16], 1.21% [at 19 µM] (inactive); in assay [19], -4.48% [at 19 µM] (inactive). The activity, negative = inhibition in assay [12] was 19% [at 12.7 µM] (inactive); in [14], -1.12% [at 12.6 µM] (inactive). For the same molecule, the activity change, negative = inhibition in assay [17] is 19.1% [at 18.9 µM] (inactive); in assay [18], 0.405% [at 19 µM] (inactive); in assay [20], 6.03% [at 18.9 µM] (inactive).

With `CC(C)C(=O)c1c(C(C)C)nn2ccccc12`, the Potency result in [1], in assay [2], in assay [3], in assay [4], in assay [5] and in assay [6] was “inactive” in each case. The Potency result in assay [7], in assay [8], in assay [9], in [10], in assay [11] and in [12] was “inactive” each time. Also, the Potency result in [13], in [14], in assay [15], in assay [16], in assay [17] and in assay [18] was “inactive” each time. Besides, the Potency entry in assay [19] and in [20] was “inactive” each time.

As to `O=C(Cl)c1ccccc1[N+](=O)[O-]`, the Potency result in assay [1], in assay [2], in [3], in [4], in assay [5] and in assay [6] was “inactive” throughout. Further, the Potency entry in assay [7], in assay [8], in [9], in assay [10], in assay [11] and in [12] was “inactive” in each case. Further, the Potency result in assay [13], in assay [14], in assay [15], in assay [16], in assay [17] and in assay [18] was “inactive” in each case. Also, the Potency entry in [19] and in assay [20] was “inactive” in each case.

As for `O=C1CCCc2ccccc21`, the Potency result in assay [1], in assay [2], in assay [3], in assay [4], in assay [5] and in [6] was “inactive” throughout. In addition, the Potency entry in assay [7], in [8], in assay [9], in assay [10], in assay [11] and in assay [12] was “inactive” in each case. Also, the Potency entry in assay [13], in [14], in assay [15], in [16], in [17] and in assay [18] was “inactive” each time. Besides, the Potency entry in assay [19] and in assay [20] was “inactive” in each case.
